Measured values reported in PubChem BioAssay (NCI).
The panel holds about 83,000 compounds, 20% with a hit somewhere; the sample as a whole holds those more often.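 Interpretation: 100, growth as untreated; towards 0, rising growth inhibition; 0, no net growth; 0 to -100, cell death. Compounds scoring below 10 were considered active.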 Values without a mark were called inactive. Activity calls are given as the source filed them.

system: SF-539 CNS; experiment: NCI-60 one-dose screen, 48 h (100 = growth as untreated, 0 = no growth, -100 = all killed); conditions: 10 µM unless noted

| SMILES | growth |
| --- | --- |
| Cc1ccc(/C=N/Nc2nc(Nc3ccccc3)nc(-n3nc(C)cc3C)n2)cc1 | 56.5% |
| COc1ccc(/C(C)=C(/c2ccc(OCCCN(C)C)cc2)c2ccc(OC(=O)Cc3ccccc3)cc2)cc1 | 76.1% |
| CCOC(=O)C1=C(NC)OCC1=O | 104% |
| C#CCOc1ccc2ncnc(Nc3cccc(NC(=O)C=C)c3)c2c1 | 59.2% |
| COc1cc(-n2cc(-c3cc(O)c(C/C=C(\C)CCC=C(C)C)c(O)c3)nn2)cc2c1O[C@]1(C)CC[C@@H](O)C(C)(C)[C@H]1C2 | -40.4% (active) |
| N#C/C(=C\c1ccc(Br)cc1)n1nnc2ccc(F)cc21 | -24.3% (active) |
| CCN(CC)CCNC(=O)c1cn2ncnc(Oc3ccc(NC(=O)Nc4ccc(Cl)c(C(F)(F)F)c4)c(F)c3)c2c1C | -79.8% (active) |
| Cc1nc(N2CCOCC2)sc1S(N)(=O)=O | 98% |
| CC(=O)N(N=Nc1ccccc1)c1cccc2ccccc12 | 111% |
| Cc1ccc(-c2nc(N3CCNCC3)c3oc(-c4ccccc4)nc3n2)cc1 | -91% (active) |
| Cc1cc2c(O)c(-c3cc(Cl)ccc3Cl)c3sc(=O)oc3c2cc1C | 89.9% |
| N=C(N)c1ccc(-c2ccc(-c3cc(Cl)cc(Cl)c3)o2)o1 | -85% (active) |
| CC1=Nc2cnc(Nc3ccc(OCCN4CCCCC4)cc3)nc2Nc2ccccc21 | 69.6% |
| Cc1cccnc1NC(=S)Nc1ncccc1C | 107% |
| CN1C(=O)/C(=C/c2ccc(C(=O)Nc3ncc(Cc4ccc(Cl)cc4)s3)cc2)SC1=S | 47.3% |
| COc1ccc(-c2nnc3n(C)c(=O)c4ccccc4n23)cc1N | -5.87% (active) |
| CC1=C(CCC(C)N(C)Cc2ccc(OCCCN3CCCC3)cc2)C(C)(C)CCC1 (stereo unspecified) | -79% (active) |
| CCCc1cc(NC)nc(S(=O)(=O)CC)n1 | 100% |
| Cc1cccc(Cl)c1NC(=O)c1ccc2nc(NC(=O)NCCN(C)C)sc2c1 | 79.8% |
| O=c1oc2ccccc2cc1C1=NN=C(SCc2ccccc2)SC1 | 96.5% |
| CC1(c2ccccc2O)NN=C(/N=C/c2cccc([N+](=O)[O-])c2)N1C(Cc1c[nH]c2ccccc12)C(=O)O (stereo unspecified) | 99.4% |
| CC(O)c1cnc(/C=C2\SC(=S)N(Cc3ccccc3)C2=O)s1 (stereo unspecified) | 91.9% |
| Cc1ccc(CNc2ccc(Cl)cc2NCc2ccc(C)c(O)c2)cc1O | 25.8% |
| NC(=O)c1c(NC(=O)c2ccccc2)sc2c1CCC(=O)C2 | 16.1% |
| CCn1c(=S)sc2c(Nc3ccc(F)cc3)nc(-c3cccnc3)nc21 | 41.5% |
| COc1cc(C(=O)n2nc(N3CCN(C)CC3)c3cc(N)ccc32)cc(OC)c1OC | -14.1% (active) |
